Data from PubChem BioAssay (EPA / NIEHS).
Calls of active or inactive are those of the source. How the source made its calls: active means hit-call score of the fitted dose curve at least 0.9, where 1 is the maximum; inactive means score below 0.9.

assay: ATG_RORE_CIS: Attagene CIS-FACTORIAL HepG2 Assay for human RAR-related Orphan Receptor Element (RORE) (AID 2282959); details: HepG2 Attagene cis-factorial RORE reporter, mRNA; actives raise or lower the signal
Experimental: ATG_CIS is a cell-based, multiplexed-readout assay that uses HepG2, a human liver cell line, with measurements taken at 24 hours after chemical dosing in a 24-well plate.ATG_RORE_CIS is one of 52 assay component(s) measured or calculated from the ATG_CIS assay. It is designed to make measurements of mRNA induction, a form of inducible reporter, as detected with fluorescence intensity signals by Reverse transcription polymerase chain reaction (RT-PCR) and Capillary electrophoresis technology.Data from the assay component ATG_RORE_CIS was analyzed into 1 assay endpoint. This assay endpoint, ATG_RORE_CIS, was analyzed with bidirectional fitting relative to DMSO as the negative control and baseline of activity. Using a type of inducible reporter, measures of mRNA for gain or loss-of-signal activity can be used to understand the reporter gene at the transcription factor-level as they relate to the gene RORA and RORB and RORC. Furthermore, this assay endpoint can be referred to as a primary readout, because this assay has produced multiple assay endpoints where this one serves a reporter gene function. To generalize the intended target to other relatable targets, this assay endpoint is annotated to the nuclear receptor intended target family, where the subfamily is orphan.
Human liver HepG2 cells are transiently transfected with multiple reporter transcription units (MRTUs) in 6-well plates using FuGene 6 reagent (Roche; 3 ml FuGene/1 mg DNA). The MRTU constructs are regulated by a cis-regulating element (promoter). […] A major difference between the CIS and TRANS system is that in CIS activities of endogenous TFs are measured, whereas the TRANS assay evaluates changes in activities of exogenous, chimeric NR-Gal4 proteins. […] At the end of 24 hour incubation, total RNA was isolated using TriZol reagent (Invitrogen). The isolated RNA is then reverse-transcribed using oligo(dT) primer and Mo-MLV reverse transcriptase (Invitrogen) with DNAse I (Ambion) treatment for 30 min. The one-tenth of the produced cDNA was amplified by PCR using Taq DNA polymerase (Invitrogen) and two reporter sequence-specific primers. The PCR products were fluorescently labeled by primer extension with 6-arboxyfluorescein (6-FAM) 5'-labeled reporter sequence-specific primer (2 min at 95 C, 20 s at 68 C and 10 min at 72 C) and these products were digested with 5U of HpaI (New England Biolabs) for 2h at 37 C. The fragments were purified using Qiaquick PCR columns (Qiagen), analyzed on an ABI 3130xL genetic analyzer (Applied Biosystems) with peak positions identified by using a set of X-rhodamine (ROX)-labeled MapMarker1000 molecular weight standards (BioVentures). The raw capillary electrophoresis data was processed using Attagraph software (Attagene).

Row | Compound | outcome
1 | O=S(=O)(O)c1cccc2ccccc12 | inactive
2 | COc1ccccc1OCC(O)CO (stereo not given) | inactive
3 | CCC(=O)OCc1ccc(OC)cc1 | inactive
4 | CCC(C)NC(N)=O (stereo not given) | inactive
5 | CC(C)CC(=O)O | inactive
6 | CCCCCCCCCC/C=C/C1CC(=O)OC1=O (stereo not given) | inactive
7 | C=CC(C)(CCC=C(C)C)OC(=O)c1ccccc1 (stereo not given) | inactive
8 | CCCC(=O)OC/C=C(\C)CCC=C(C)C | inactive
9 | Oc1ccc(Oc2ccccc2)cc1 | inactive
10 | CC/C=C\CC1=C(C)CCC1=O | inactive
11 | NCc1ccccc1 | inactive
12 | CCCCCCCC#N | inactive
13 | Clc1ccccn1 | inactive
14 | CCC(C)(CCC(C)C)C(=O)O (stereo not given) | inactive
15 | c1cc[c]([Bi]([c]2ccccc2)[c]2ccccc2)cc1 | inactive
16 | C[C@H]1C[C@H]2[C@@H]3CCC4=CC(=O)C=C[C@]4(C)[C@@]3(F)[C@@H](O)C[C@]2(C)[C@@]1(O)C(=O)CO | inactive
17 | c1ccc2c(c1)Oc1ccccc1S2 | inactive
18 | CCOC(=O)CC(=O)OCC | inactive
19 | CC/C=C/CCO | inactive
20 | O=C(OCc1ccccc1)c1ccccc1 | inactive

Row | Compound | outcome
21 | CNC(=C[N+](=O)[O-])NCCSCc1csc(CN(C)C)n1 | inactive
22 | CC(=O)OC(C)(C)Cc1ccccc1 | inactive
23 | CC1=C(CC(=O)O)c2cc(F)ccc2/C1=C\c1ccc(S(C)=O)cc1 (stereo not given) | inactive
24 | CCCCCCC1CCC(=O)O1 (stereo not given) | inactive
25 | CCOC(=O)c1ccccc1 | inactive
26 | CCO[Si](CCCN)(OCC)OCC | inactive
27 | CC/C=C\CCO | inactive
28 | C=CCOC(=O)C(=C)C | inactive
29 | O=C(O)/C=C/C(=O)O | inactive
30 | CCCCCCCCCCCCCC | inactive
31 | Oc1ccc(Cl)cc1C1CCCC1 | inactive
32 | O=C(O)/C=C\C(=O)O | inactive
33 | C[Si](C)(C)O[Si](C)(C)O[Si](C)(C)C | inactive
34 | O=C1NC(=O)C2CC=CCC12 (stereo not given) | inactive
35 | Cc1cc2nc3c(=O)[nH]c(=O)nc-3n(C[C@H](O)[C@H](O)[C@H](O)CO)c2cc1C | inactive
36 | Nc1nnc(-c2ccc([N+](=O)[O-])o2)o1 | inactive
37 | COCCCN | inactive
38 | CC=CC(=O)O | inactive
39 | CCCCCC1CCCC(=O)O1 (stereo not given) | inactive
40 | C=C1CC[C@H]2C[C@@H]1C2(C)C | inactive
